One experiment deals with HPD. Briefly: pooled miR-30 sensor sort-seq; sequence = guide strand. The following applies: shRNA.
Regarding ATGACTTCCAGGAAGAGCGTGG, the sensor-assay potency score (higher = more potent) is -0.0981.

As for TACATGGCTGACCACCTCCCGG, the sensor-assay potency score (higher = more potent) was -1.66.

With TATTCCGTGTGCACCTGCGTGT, the sensor-assay potency score (higher = more potent) is -0.504.

AACTTGTCTTGCTCTACCCAGG: the sensor-assay potency score (higher = more potent) is -0.858.

Regarding TTATAGTCCACATATTCCTGGA, the sensor-assay potency score (higher = more potent) was determined as 0.144.

On to TGTGATGATGTCTTCGGTCTTG, for which the sensor-assay potency score (higher = more potent) was determined as 0.215.

Regarding TTTGGTGAAGATCTGCAGGAGG, the sensor-assay potency score (higher = more potent) was -0.36.

For another experiment, the target named is HS3ST2. The experiment is described as above. The conditions noted are these: shRNA.
The sequence TCTTGAGTGACAAAGTAGCTGG registered a sensor-assay potency score (higher = more potent) of -0.586.

For TTCTTGGAGAGTGTCTGCGTGT, the sensor-assay potency score (higher = more potent) was -0.361.

Take TTGATTTGCCCAAGCATCGAGG: the sensor-assay potency score (higher = more potent) is -0.341.

Regarding TTATTTCACATGGACAAGCATG, the sensor-assay potency score (higher = more potent) was -1.23.

Sequence TAACAGCAGAATTATGTGCTTT came in with a sensor-assay potency score (higher = more potent) of -0.0537.

Regarding TAACACAGGTAAGTGCAGGAGA, the sensor-assay potency score (higher = more potent) is -0.326.

Sequence TTGAGTGACAAAGTAGCTGGGC registered a sensor-assay potency score (higher = more potent) of 0.674.

In turn, ATCGCTTATAATATCTATCATC had a sensor-assay potency score (higher = more potent) of -1.47.

Sequence TTGCTTGAACAGACTGATGAAA yielded a sensor-assay potency score (higher = more potent) of -0.965.

In the case of TTGTCCGTGATGAATCTCTTAA, the sensor-assay potency score (higher = more potent) was -1.07.

ATAATATCTATCATCATTGGAA showed a sensor-assay potency score (higher = more potent) of -0.218.
Also: reference of the scale not given here.
